# Screens from PubChem.
# MITF act: activators of MITF-driven TRPM1 promoter activity in SK-MEL-5 cells; SK-MEL-5 TRPM1-promoter luciferase, 24 h; % of positive control, neutral wells = 0; activation, % at 12.5 µM; actives 0.75% (n = 300,000); AID 588334;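 active means mean activation of at least 80% with every replicate also reaching 80%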;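 further: 0% = neutral control wells and 100% = parthenolide positive control wells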
# MITF TRPM1 inh: reduces MITF-dependent TRPM1 promoter luciferase signal | SK-MEL-5 TRPM1 promoter luciferase, 24 h | inhibition, % at 12.5 µM | actives 0.83% (n = 330,000) | AID 488899;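 active means mean inhibition across replicates of 60% or more, whatever share of single replicates reaches that level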
# Wnt bcat act: Wnt/beta-catenin pathway activation; Wnt/beta-catenin reporter cell assay, activator, plate reader; actives 1.2% (n = 300,000); activation, % at 9.35 µM; in the data active means activation above about 30%, passing the limit was not always enough;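 further: 0% = neutral control wells and 100% = positive control wells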
# N-glyco inh: N-linked glycosylation inhibition; actives 0.23% (n = 360,000); reporter increase, % at 12.5 µM; D54 ERlucT glycosylation luciferase reporter, 24 h; percent of 100 nM tunicamycin response;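 active means mean luciferase reporter signal, scaled so untreated is 0 and the glycosylation-blocking control 100, at or above a set limit in every replicate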;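 further: luciferase carries N-glycosylation sites so blocking glycosylation raises the light; 0% = median of neutral control wells and 100% = median of 100 nM tunicamycin wells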
# NSD2 HMT inh: inhibitors of human histone methyltransferase NSD2; actives 0.54% (n = 310,000); AID 743445; NSD2 peptide methylation, AlphaScreen, 120 min; inhibition, % at 12.5 µM; in the data active means inhibition above about 50%
# PfHsp90 set2: inhibits growth of yeast expressing Plasmodium falciparum Hsp90; S. cerevisiae expressing PfHsp90, BacTiter-Glo ATP, 48 h; yeast lacking PDR1 and PDR3 efflux regulators; inhibition, % at 9.4 µM; actives 0.32% (n = 310,000); AID 504621;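 active means every replicate shows inhibition above about 80%, whatever the replicate mean, limit read from the data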;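 further: 0% = DMSO neutral controls and 100% = 20 µM radicicol positive controls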
# AlphaScreen art: counter-screen for NSD2 inhibitors: AlphaScreen artifacts. AlphaScreen artifact counterscreen, preloaded methylated H4 peptide. AID 1053174. actives 9.4% (n = 1,500). shares compounds with NSD2 HMT inh. AC35, µM (top dose mostly 10 µM), for inactives: at the highest dose activity change, negative = signal loss; call rule not given here
# Starred values were filed as active, the others as inactive; / = not tested or not shown; + = active, no number. An excerpt weighted towards active compounds, which were near 2.9% of everything screened.
SMILES,MITF act,MITF TRPM1 inh,Wnt bcat act,N-glyco inh,NSD2 HMT inh,PfHsp90 set2,AlphaScreen art
Cc1ccc(C(=O)NC2CCCCN(C)C2=O)cc1 (stereo unspecified),/,/,-3.0,/,/,/,/
O=C(CN(C(=O)c1csnn1)c1cccc2ccccc12)NCc1ccccc1,-5.0,9.9,-0.4,-0.1,96.5*,-0.1,0.9%
O=C(c1coc(=O)c(Br)c1)N1CCC(C(O)(c2ccccc2)c2ccccc2)CC1,-8.9,-18.6,0.5,2.3,36.9,1.0,/
CC1CCN(C(=O)C2CCCN(C(=O)c3ccc4c(c3)NC(=O)CS4)C2)CC1 (stereo unspecified),/,/,/,/,-3.4,/,/
CC(=O)c1ccc(OCc2cc(C(=O)N(C)Cc3ccon3)no2)cc1,6.7,-5.2,0.6,0.5,0.5,-2.0,/
CN(C(=O)[C@H]1O[C@@H](n2cnc3c(=O)[nH]c(N)nc32)[C@H](O)[C@@H]1O)C1CCCCC1,/,/,0.9,/,32.8,/,/
N#C/C(C(N)=O)=c1/ccc2c(c1)N1C3=C(CCCC3)CC3CCCCC31N=2 (stereo unspecified),/,/,12.5,/,50.3*,/,5.45µM*
CS(=O)(=O)NCCCNc1ccc(C(F)(F)F)cc1[N+](=O)[O-],-6.1,4.2,-1.4,-0.8,1.0,0.8,/
NC(=O)C1CCN(C2=C(NS(=O)(=O)c3ccc(Cl)cc3)C(=O)c3ccccc3C2=O)CC1,-15.7,19.6,0.2,6.5,76.6*,-21.3,-4.5%
CCOc1ccccc1NC(=O)C1CCCN1C(=O)c1cccs1 (stereo unspecified),0.2,-2.4,0.5,2.9,108.3*,11.8,-6.0%
CN(C(=S)NC(=O)C1(C)CC1(Cl)Cl)c1ccccc1 (stereo unspecified),-0.9,3.0,1.6,1.5,58.6*,/,-1.3%
CN1CCC(N2CCN(C3CN(C4CCCC4)S(=O)(=O)C3)CC2)CC1 (stereo unspecified),/,/,-1.9,2.3,/,/,/
CCCN(CCC)CCCNC(=O)c1cn(CC)c2ccc(S(=O)(=O)N3CCc4ccccc4C3)cc2c1=O,-13.0,13.6,-0.4,-5.6,50.4*,-17.6,2.0%
FC(F)(F)c1ccc(N/N=C/c2cccnc2)nc1,53.6,-55.7,1.4,1.1,116.3*,-95.0,-2.4%
CCCn1c(SCC(=O)NNC(=O)c2ccccc2)nnc1-c1cccnc1,5.6,-6.1,-1.2,0.1,-2.9,12.2,/
COc1ccc2c(C#N)c3ccccn3c2c1,3.4,-0.5,-2.5,-0.8,51.6*,-33.6,9.4%
O=C1C(C2=NC(C(=O)O)C3C(=O)N(c4ccc(Cl)cc4)C(=O)C23)=C(O)c2ccccc21 (stereo unspecified),2.2,-0.7,/,/,0.8,-2.5,/
COc1ccc(/C=N/n2c(=O)[nH]c3c([nH]c4ccc(F)cc43)c2=O)cc1CN1CCCCC1,/,-2.5,-4.2,2.2,-2.3,7.9,/
O=S1(=O)CCN(Cc2cccc(C(F)(F)F)c2)CC1,3.5,-4.9,0.1,-0.2,-4.0,-6.8,/
Cc1ccc2nc(-c3ccc(O)c(O)c3)cn2c1,-40.8,45.6,0.0,-16.8,55.3*,5.2,-10.6%
COc1ccc(-n2nnnc2-c2cnc(N3CCCC3)nc2C(F)(F)F)cc1,/,14.3,/,2.7,51.9*,/,1.8%
O=C(CSc1nc(-c2ccccc2)c(-c2ccccc2)o1)N1CCCCC1,/,/,-1.6,-10.8,69.5*,/,-4.9%
O=C(CN1CCN(Cc2ccccc2)CC1)N/N=C\c1c2ccccc2cc2ccccc12,/,/,/,/,12.3,/,/
CC1=Nc2cccc3cccc(c23)N1C,9.2,-2.3,-1.9,5.3,+,5.4,2.9%
CNC(=S)NC(CC(=O)OC)c1ccc2c(c1)OCO2 (stereo unspecified),2.0,2.0,-1.3,2.4,55.7*,-10.3,-1.8%
CC(=O)c1c(C)[nH]c(C(=O)CSc2nnc(-c3ccco3)n2Cc2ccccc2)c1C,4.8,-0.9,/,-0.3,58.1*,/,-0.6%
Cc1cc(NC(=O)CSCC(=O)NCc2cccc(C(F)(F)F)c2)no1,-6.1,7.7,2.2,0.4,-0.3,-34.3,/
CCc1nnc(NC(=O)COc2ccc3c(c2)OCO3)s1,19.9,-17.0,-3.1,0.4,99.9*,-24.4,-1.4%
